Results: PubChem BioAssay AID1159580 (chemical genetic matrix, 2015)
Several values for one entry are separate records, joined by “and”; a condition that tells them apart may be missing. Identical values can stand only once. The campaign covered roughly 5,500 compounds. About 2,000 (36%) were called active. About 18% were inconclusive and are not listed. No stated cut-off is given here; in the data, active means normalized growth mostly below about 0.91 (no sharp cut-off); inconclusive means no clear call, values can overlap the other calls; inactive means mostly above about 0.92. The list shows a part of the results.

Experiment: chemical genetic growth profiling, strain panel (AID 1159580);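 further: tested at 20 µM; growth read once vehicle control cultures reached saturation at 30 °C; 1 = growth at the plate median or of vehicle wells; lower values mean less growth of the strain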
Details: S. cerevisiae deletion strains, growth OD

Measured: normalized growth

NCCS
inactive: locus YAL013W, strain DEP1, hits give low values 1 | locus YAL021C, strain ccr4, hits give low values 0.977 | locus YAL026C, strain drs2, hits give low values 0.99 | locus YAL030W, strain snc1, hits give low values 1.01 | locus YAL040C, strain CLN3, hits give low values 0.985 | locus YBL061C, strain skt5, hits give low values 0.988 | locus YBR009C, strain hhf1, hits give low values 0.988 | locus YBR021W, strain FUR4, hits give low values 1 | locus YBR023C, strain chs3, hits give low values 0.987 | locus YBR171W, strain sec66, hits give low values 0.998 | locus YBR229C, strain ROT2, hits give low values 1.01 | locus YBR231C, strain swc5, hits give low values 0.991 | locus YBR279W, strain paf1, hits give low values 1 | locus YCL011C, strain gbp2, hits give low values 0.982 | locus YCL016C, strain dcc1, hits give low values 0.976 | locus YCL029C, strain bik1, hits give low values 1.02 | locus YCL061C, strain MRC1 (second series), hits give low values 1.01 | locus YCL061C, strain MRC1, hits give low values 1 | locus YCL069W, strain vba3, hits give low values 0.992 | locus YCR088W, strain abp1, hits give low values 0.994 | locus YDL005C, strain med2, hits give low values 0.981 | locus YDL035C, strain GPR1, hits give low values 1.02 | locus YDL040C, strain nat1, hits give low values 0.992 | locus YDL074C, strain BRE1, hits give low values 1.02 | locus YDL101C, strain DUN1, hits give low values 1.01 | locus YDL134C, strain PPH21, hits give low values 1.02 | locus YDL185W, strain tfp1, hits give low values 1 | locus YDL192W, strain arf1, hits give low values 1.01 | locus YDR001C, strain nth1, hits give low values 0.997 | locus YDR069C, strain doa4, hits give low values 0.988 | locus YDR101C, strain arx1, hits give low values 1 | locus YDR137W, strain rgp1, hits give low values 1 | locus YDR150W, strain NUM1, hits give low values 1.01 | locus YDR159W, strain sac3, hits give low values 0.986 | locus YDR162C, strain NBP2, hits give low values 1.01 | locus YDR195W, strain ref2 0.923 | locus YDR297W, strain sur2, hits give low values 0.999 | locus YDR318W, strain mcm21, hits give low values 1.01 | locus YDR334W, strain swr1, hits give low values 0.972 | locus YDR335W, strain msn5, hits give low values 0.991 | locus YDR363W, strain ESC2, hits give low values 1.03 | locus YDR388W, hits give low values 1.01 | locus YDR392W, strain spt3, hits give low values 0.969 | locus YDR502C, strain sam2, hits give low values 1.01 | locus YEL003W, strain gim4, hits give low values 0.986 | locus YEL037C, strain rad23, hits give low values 0.983 | locus YEL061C, strain CIN8 (second series), hits give low values 0.976 | locus YEL061C, strain CIN8, hits give low values 1.01 | locus YER002W, strain NOP16, hits give low values 0.992 | locus YER015W, strain faa2, hits give low values 0.995 | locus YER016W, strain bim1, hits give low values 1 | locus YER110C, hits give low values 1.02 | locus YER111C, strain swi4, hits give low values 0.986 | locus YER155C, strain BEM2 (second series), hits give low values 0.982 | locus YER155C, strain BEM2, hits give low values 1.01 | locus YER167W, strain BCK2, hits give low values 1.02 | locus YFR010W, strain ubp6, hits give low values 0.981 | locus YGL078C, strain dbp3, hits give low values 1.02 | locus YGL086W, strain mad1, hits give low values 1.01 | locus YGL167C, strain pmr1, hits give low values 0.982 | locus YGL173C, strain kem1, hits give low values 0.986 | locus YGL227W, strain vid30, hits give low values 0.984 | locus YGL240W, strain doc1, hits give low values 0.976 | locus YGL248W, strain PDE1, hits give low values 1.01 | locus YGL253W, strain hxk2, hits give low values 0.979 | locus YGR078C, strain PAC10, hits give low values 1.02 | locus YGR135W, strain pre9, hits give low values 1.02 | locus YGR229C, strain SMI1, hits give low values 1.01 | locus YGR252W, strain gcn5, hits give low values 1.04 | locus YHR013C, strain ard1, hits give low values 0.972 | locus YHR027C, strain rpn1, hits give low values 0.985 | locus YHR030C, strain SLT2, hits give low values 1.02 and 1.03 | locus YHR079C, strain IRE1 (second series), hits give low values 1.02 | locus YHR079C, strain IRE1, hits give low values 1.04 | locus YHR094C, strain hxt1, hits give low values 1.01 | locus YHR129C, strain ARP1, hits give low values 1.01 | locus YHR142W, strain chs7, hits give low values 0.984 | locus YHR200W, strain rpn10, hits give low values 1.02 | locus YIL066C, strain RNR3, hits give low values 1.02 | locus YIL073C, strain SPO22, hits give low values 1.02 | locus YIL125W, strain kgd1, hits give low values 1.01 | locus YIR030C, strain dcg1, hits give low values 1.03 | locus YJL092W, strain hpr5, hits give low values 0.997 | locus YJL095W, strain BCK1 (second series), hits give low values 0.996 | locus YJL095W, strain BCK1, hits give low values 1.01 and 1.02 | locus YJL115W, strain asf1, hits give low values 0.966 | locus YJL129C, strain trk1, hits give low values 0.995 | locus YJL134W, strain LCB3, hits give low values 1.01 | locus YJL154C, strain vps35, hits give low values 0.988 | locus YJL164C, strain tpk1, hits give low values 0.99 | locus YJL166W, strain qcr8, hits give low values 1 | locus YJL168C, strain set2, hits give low values 1.02 | locus YJL187C, strain SWE1 (second series), hits give low values 1.01 | locus YJL187C, strain SWE1, hits give low values 0.992 | locus YJR043C, strain POL32, hits give low values 1.01 | locus YJR066W, strain TOR1, hits give low values 0.998
